Assay results published in the supplement of paper PMC10849652.
Of roughly 8,800 targets only a part is listed; those with a hit were picked by preference. About 0.5% of all pairs of compound and target were hits.

Legend:
Assay in all cases: log2 fold change, soluble protein after heating vs DMSO (PISA); higher = thermal stabilisation; K562 lysate, 10 uM; active = over 0.2 and 3.5 SD of the protein, either way, in both replicates (recomputed)
erlotinib = compound: C#Cc1cccc(Nc2ncnc3cc(OCCOC)c(OCCOC)cc23)c1 [erlotinib]
Outline: (§1)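 A 30 min treatment with 10 μM compound was applied to crude K562 extract at 1 mg/mL protein in PBS pH 7.4 with 1 mM MgCl2. Heating for 3 min spanned 48°C-58°C, after which aliquots were pooled, adjusted to 0.5% NP-40 at 4°C and spun at 21,000xg for 90 min. TMTpro 16plex LC-MS/MS of the supernatant, with channel sums equalised, gave values recorded as log-two fold change in thermal stability against solvent controls, from duplicates.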

[1] = compound: C1=CC(=CC=C1C2=NC3=C(N2)C=C(C=C3)C(=O)N)OC4=CC=C(C=C4)Cl
Outline: as §1

[2] = compound: C1=CC2=NC=CN=C2C=C1/C=C/3\C(=O)NC(=O)S3
Outline: as §1

[3] = compound: C1=CC=C(C=C1)C2=NC(=C(N2)C3=CC=NC=C3)C4=CC(=C(C=C4)Cl)O
Outline: as §1

[4] = compound: C1CCN(C1)C(=O)NC2=CC=CC(=C2)NC3=NC=C(C(=N3)NCCC4=CN=CN4)Br
Outline: as §1

[5] = compound: C1CN(CCC1(CC2=CC=C(C=C2)Cl)N)C3=NC=NC4=C3C=CN4
Outline: as §1

IRAK-1-4 Inhibitor I = compound: C1COCCN1CCN2C3=CC=CC=C3N=C2NC(=O)C4=CC(=CC=C4)[N+](=O)[O-] [IRAK-1-4 Inhibitor I]
Outline: as §1

[6] = compound: C/C(=N\NC(=O)C1=CC(=CC=C1)S(=O)(=O)N2CCOCC2)/C3=C(C=CC(=C3)Cl)O
Outline: as §1

[7] = compound: C1=CC2=C(C=CC(=C2)/C=C\3/C(=O)NC(=NCC4=CC=CS4)S3)N=C1
Outline: as §1

[8] = compound: C1=CC=C2C(=C1)C3=NNC4=CC=CC(=C43)C2=O
Outline: as §1

Measured: log2 fold change

TNFAIP3 (UniProt P21580)
inactive: erlotinib 0.018 | [1] 0.024 | [2] 0.03 | [3] -0.049 | [4] -0.296 | [5] 0.09 | IRAK-1-4 Inhibitor I 0.047

TSPAN3 (UniProt O60637)
UniProt O60637, sequence (O60637 whole entry, looked up): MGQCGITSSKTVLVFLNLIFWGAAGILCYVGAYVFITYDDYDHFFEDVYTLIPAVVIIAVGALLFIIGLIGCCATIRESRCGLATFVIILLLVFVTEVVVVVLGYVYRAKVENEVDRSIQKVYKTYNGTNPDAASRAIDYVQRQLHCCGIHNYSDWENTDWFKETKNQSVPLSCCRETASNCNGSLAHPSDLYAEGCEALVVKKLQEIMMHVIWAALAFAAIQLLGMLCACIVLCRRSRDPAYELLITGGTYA
inactive: erlotinib 0.002 | [6] 0.012 | [1] 0.058 | [7] -0.073 | [3] 0 | [8] -0.135 | [4] 0.006 | [5] 0.032 | IRAK-1-4 Inhibitor I 0.091

TCF3 (UniProt X6REB3)
inactive: [6] -0.006 | [7] -0.208 | [8] -0.192

THAP9 (UniProt Q9H5L6)
inactive: [6] 0.019 | [7] -0.015 | [2] 0.01 | [3] 0.028 | [8] -0.042 | [4] -0.092 | [5] 0.098 | IRAK-1-4 Inhibitor I 0.145

TNIK isoform 5 (UniProt Q9UKE5)
UniProt Q9UKE5, sequence (Q9UKE5 whole entry, looked up): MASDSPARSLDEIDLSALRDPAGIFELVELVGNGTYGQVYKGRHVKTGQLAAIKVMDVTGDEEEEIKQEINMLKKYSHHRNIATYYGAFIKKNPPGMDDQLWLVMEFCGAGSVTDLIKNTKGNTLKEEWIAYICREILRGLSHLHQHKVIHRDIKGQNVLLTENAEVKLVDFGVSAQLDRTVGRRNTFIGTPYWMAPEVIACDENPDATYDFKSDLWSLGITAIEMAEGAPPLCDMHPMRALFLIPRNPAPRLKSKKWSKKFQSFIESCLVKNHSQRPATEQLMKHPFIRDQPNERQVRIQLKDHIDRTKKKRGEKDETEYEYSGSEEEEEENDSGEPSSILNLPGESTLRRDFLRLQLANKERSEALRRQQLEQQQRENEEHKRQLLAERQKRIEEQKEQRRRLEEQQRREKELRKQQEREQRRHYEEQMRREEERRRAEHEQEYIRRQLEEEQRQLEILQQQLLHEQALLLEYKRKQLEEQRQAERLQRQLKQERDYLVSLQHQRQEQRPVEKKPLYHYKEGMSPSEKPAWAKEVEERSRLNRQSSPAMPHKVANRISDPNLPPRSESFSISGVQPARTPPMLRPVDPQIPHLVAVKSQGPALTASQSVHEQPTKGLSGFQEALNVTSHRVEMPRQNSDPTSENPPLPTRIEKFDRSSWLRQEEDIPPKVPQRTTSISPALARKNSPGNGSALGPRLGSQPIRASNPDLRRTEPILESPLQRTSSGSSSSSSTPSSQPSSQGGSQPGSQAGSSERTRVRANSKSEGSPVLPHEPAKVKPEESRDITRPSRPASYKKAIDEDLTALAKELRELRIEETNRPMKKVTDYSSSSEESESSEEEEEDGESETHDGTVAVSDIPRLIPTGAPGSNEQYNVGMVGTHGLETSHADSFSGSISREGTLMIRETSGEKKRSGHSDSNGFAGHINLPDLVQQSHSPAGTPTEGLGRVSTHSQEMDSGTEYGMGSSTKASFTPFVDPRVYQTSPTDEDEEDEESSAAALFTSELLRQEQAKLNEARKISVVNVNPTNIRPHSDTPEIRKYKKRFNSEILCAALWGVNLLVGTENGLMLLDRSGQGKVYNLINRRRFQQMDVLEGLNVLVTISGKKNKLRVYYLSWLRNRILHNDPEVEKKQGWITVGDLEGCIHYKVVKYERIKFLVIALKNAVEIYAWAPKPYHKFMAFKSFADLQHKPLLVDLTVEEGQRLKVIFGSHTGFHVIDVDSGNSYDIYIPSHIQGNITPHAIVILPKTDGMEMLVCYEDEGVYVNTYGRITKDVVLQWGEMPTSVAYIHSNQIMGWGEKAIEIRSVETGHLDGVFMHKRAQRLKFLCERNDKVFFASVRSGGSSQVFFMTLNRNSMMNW
inactive: [2] 0.008 | [3] 0.134 | IRAK-1-4 Inhibitor I -0.038

UBAP2L isoform 1 (UniProt Q14157)
UniProt Q14157, sequence (Q14157 whole entry, looked up): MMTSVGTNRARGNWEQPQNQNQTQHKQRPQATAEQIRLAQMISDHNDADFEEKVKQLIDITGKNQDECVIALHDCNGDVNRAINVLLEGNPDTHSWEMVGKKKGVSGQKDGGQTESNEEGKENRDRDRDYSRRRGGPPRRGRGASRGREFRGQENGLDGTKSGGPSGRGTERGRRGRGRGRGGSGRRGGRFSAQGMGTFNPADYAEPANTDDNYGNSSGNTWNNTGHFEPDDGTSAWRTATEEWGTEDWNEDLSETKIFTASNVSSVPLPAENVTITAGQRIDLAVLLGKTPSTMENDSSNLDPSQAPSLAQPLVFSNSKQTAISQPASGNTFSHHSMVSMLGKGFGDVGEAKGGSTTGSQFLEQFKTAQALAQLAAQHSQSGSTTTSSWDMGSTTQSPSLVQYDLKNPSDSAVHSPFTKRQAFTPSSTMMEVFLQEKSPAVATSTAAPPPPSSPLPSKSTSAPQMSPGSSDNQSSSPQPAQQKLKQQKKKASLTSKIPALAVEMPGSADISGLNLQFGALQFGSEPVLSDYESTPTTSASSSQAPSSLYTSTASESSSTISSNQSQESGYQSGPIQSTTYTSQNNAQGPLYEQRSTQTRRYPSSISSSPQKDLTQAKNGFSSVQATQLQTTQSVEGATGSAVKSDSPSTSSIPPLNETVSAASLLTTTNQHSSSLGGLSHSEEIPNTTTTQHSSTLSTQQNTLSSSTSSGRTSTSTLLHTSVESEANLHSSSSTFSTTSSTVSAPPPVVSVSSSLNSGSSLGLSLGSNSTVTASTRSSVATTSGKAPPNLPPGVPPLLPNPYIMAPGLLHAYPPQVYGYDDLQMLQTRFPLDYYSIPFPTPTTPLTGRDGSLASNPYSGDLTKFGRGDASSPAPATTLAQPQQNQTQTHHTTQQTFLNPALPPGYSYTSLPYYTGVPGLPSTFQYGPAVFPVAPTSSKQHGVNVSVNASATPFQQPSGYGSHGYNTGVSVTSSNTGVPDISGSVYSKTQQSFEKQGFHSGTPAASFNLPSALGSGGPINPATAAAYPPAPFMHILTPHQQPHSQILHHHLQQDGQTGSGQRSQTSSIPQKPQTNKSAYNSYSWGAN
inactive: [2] 0.081 | [3] -0.367 | IRAK-1-4 Inhibitor I 0.084

TCF3 isoform 2 (UniProt P15923)
UniProt P15923, sequence (P15923 whole entry, looked up): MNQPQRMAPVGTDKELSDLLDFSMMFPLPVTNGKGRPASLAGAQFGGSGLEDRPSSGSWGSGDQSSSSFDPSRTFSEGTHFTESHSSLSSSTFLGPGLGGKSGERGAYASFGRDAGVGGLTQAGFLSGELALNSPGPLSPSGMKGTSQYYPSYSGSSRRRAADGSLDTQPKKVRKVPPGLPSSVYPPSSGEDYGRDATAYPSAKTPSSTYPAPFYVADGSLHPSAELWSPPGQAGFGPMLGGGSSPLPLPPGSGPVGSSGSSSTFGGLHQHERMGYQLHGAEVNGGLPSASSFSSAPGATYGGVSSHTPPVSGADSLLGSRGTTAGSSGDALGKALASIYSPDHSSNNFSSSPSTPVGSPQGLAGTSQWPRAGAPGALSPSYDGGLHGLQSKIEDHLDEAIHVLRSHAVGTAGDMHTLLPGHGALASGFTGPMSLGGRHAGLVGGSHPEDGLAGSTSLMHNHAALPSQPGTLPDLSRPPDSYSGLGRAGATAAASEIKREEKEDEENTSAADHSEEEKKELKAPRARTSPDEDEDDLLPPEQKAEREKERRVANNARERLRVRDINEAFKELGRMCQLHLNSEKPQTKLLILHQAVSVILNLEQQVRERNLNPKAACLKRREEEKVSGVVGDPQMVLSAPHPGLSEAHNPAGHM
inactive: erlotinib 0.131 | [1] -0.049 | [3] 0.154 | IRAK-1-4 Inhibitor I -0.249

TCF4 (UniProt P15884)
inactive: [3] 0.005 | [4] 0.234 | [5] -0.165 | IRAK-1-4 Inhibitor I -0.152

TEC (UniProt P42680)
UniProt P42680, sequence (P42680 whole entry, looked up): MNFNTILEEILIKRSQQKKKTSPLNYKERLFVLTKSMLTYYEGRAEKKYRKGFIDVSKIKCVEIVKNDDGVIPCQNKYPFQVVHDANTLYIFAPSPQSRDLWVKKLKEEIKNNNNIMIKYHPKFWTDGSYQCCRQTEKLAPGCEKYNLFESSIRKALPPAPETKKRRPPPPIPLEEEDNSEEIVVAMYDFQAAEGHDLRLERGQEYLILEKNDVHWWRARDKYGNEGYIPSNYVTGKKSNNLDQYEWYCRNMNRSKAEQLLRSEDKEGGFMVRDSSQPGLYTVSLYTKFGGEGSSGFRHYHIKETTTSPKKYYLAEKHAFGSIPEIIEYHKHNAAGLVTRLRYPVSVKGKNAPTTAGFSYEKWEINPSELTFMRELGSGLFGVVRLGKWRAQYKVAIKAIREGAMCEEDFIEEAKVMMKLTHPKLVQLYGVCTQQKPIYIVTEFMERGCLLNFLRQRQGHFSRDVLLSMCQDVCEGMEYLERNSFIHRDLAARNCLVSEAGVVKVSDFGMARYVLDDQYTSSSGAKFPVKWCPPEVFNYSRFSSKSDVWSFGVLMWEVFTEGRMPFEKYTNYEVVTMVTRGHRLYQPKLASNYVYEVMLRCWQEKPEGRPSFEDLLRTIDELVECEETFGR
inactive: [6] 0.092 | [7] -0.051 | [8] -0.048 | [4] -0.024 | [5] -0.038

TPD52L2 isoform 3 (UniProt O43399)
UniProt O43399, sequence (O43399 whole entry, looked up): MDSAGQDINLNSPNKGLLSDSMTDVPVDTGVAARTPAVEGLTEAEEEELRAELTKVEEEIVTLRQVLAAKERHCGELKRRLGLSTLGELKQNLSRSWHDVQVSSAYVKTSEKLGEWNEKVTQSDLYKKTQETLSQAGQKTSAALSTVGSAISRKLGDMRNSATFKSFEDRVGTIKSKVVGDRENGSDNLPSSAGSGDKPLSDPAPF
inactive: erlotinib 0.008 | [1] -0.036 | [2] -0.028 | [3] -0.049 | IRAK-1-4 Inhibitor I 0.029

TXNRD2 isoform 3 (UniProt Q9NNW7)
UniProt Q9NNW7, sequence (Q9NNW7 whole entry, looked up): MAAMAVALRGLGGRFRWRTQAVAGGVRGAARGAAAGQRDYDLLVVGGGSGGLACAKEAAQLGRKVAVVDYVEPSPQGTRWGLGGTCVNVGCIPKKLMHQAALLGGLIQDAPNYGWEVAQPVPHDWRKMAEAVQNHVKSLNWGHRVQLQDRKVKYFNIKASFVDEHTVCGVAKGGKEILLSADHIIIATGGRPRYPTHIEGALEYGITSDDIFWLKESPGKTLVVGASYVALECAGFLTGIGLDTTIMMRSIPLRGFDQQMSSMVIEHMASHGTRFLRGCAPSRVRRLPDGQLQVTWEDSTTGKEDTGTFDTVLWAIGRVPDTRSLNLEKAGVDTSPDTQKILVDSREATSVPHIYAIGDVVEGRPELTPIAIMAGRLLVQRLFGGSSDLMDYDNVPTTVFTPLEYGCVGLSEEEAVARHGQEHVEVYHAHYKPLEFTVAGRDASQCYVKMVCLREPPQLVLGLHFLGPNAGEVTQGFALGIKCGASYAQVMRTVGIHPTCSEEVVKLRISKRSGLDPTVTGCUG
inactive: erlotinib 0.024 | [1] 0.035 | [3] 0.14 | IRAK-1-4 Inhibitor I -0.006

TRPM4 (UniProt Q8TD43)
inactive: erlotinib 0.018 | [1] 0.164 | [2] -0.094 | [3] 0.004 | IRAK-1-4 Inhibitor I -0.152

TFPT (UniProt P0C1Z6)
UniProt P0C1Z6, sequence (P0C1Z6 whole entry, looked up): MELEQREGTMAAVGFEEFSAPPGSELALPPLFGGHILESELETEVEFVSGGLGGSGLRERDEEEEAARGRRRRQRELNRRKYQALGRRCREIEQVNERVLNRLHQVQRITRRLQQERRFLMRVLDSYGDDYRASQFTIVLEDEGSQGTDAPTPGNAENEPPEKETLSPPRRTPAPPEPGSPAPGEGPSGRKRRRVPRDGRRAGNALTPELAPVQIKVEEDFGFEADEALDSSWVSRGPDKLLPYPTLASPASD
inactive: erlotinib -0.078 | [1] 0.037 | [2] -0.186
